CHX counter: counter-screen hit for Shiga toxin inhibitors, cycloheximide. 12% of 300,000 active. cell reporter, cycloheximide protein synthesis inhibition counterscreen. max response, %; in the data active = max response mostly above about 13%, no sharp cut-off; inactive = mostly below about 14%; note: read at 38.3 µM for the half of the compounds with a filed dose
Pf growth 48h: P. falciparum growth inhibition at 48 hours (one generation); P. falciparum luciferase growth in erythrocytes, 48 h; Potency, µM (series often up to 28.7 µM), usual class: inhibitors; 5.9% of 310,000 active
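In quantitative HTS format, infected erythrocytes bearing luciferase-reporter parasites were treated for a single generation at 37 C. Luminescence after adding detection reagent served as the growth measure.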
Shiga toxin inh: blocks Shiga toxin action in Vero cells; 9.2% of 290,000 active; inhibition, % at 38.7 µM; Vero cells, Shiga toxin protein synthesis inhibition reporter; in the data active = inhibition mostly above about 28%, no sharp cut-off; inactive = mostly below about 43%
HCV inhibitor: HCV inhibition; 3.4% of 340,000 active; Huh7.5.1 HCVcc-Cre infection, luciferase reporter, 44 h; Potency, µM (titrated, usually from 41.8 µM), actives largely listed as inhibitors
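A cell-based infection assay in which seeded cells (1,000 per well) receive test compound after 4 h, are inoculated with HCVcc-Cre at approximately 0.5 moi, and are incubated 44 h before luminescence detection.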
Pf growth 96h: inhibits malaria parasite growth, 96 h; Potency, µM (top dose mostly 28.7 µM), hits mostly inhibitors; 6.9% of 320,000 active; P. falciparum luciferase reporter growth, 96 h; AID 504834
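96 h incubation, 37 C, 5% CO2, of luciferase-reporter P. falciparum-infected RBCs (2% hematocrit, 0.05% parasitemia final) with test compounds; endpoint luminescence.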
AMA1 RON2 block: AMA1-RON2 (P. falciparum) interaction inhibition; AlphaScreen AMA1-biotinylated RON2 peptide binding; AID 720542; Potency, µM (highest dose often 58.2 µM), usual class: inhibitors; 0.2% of 360,000 active; note: nearly all actives have a fitted effect of over 45% in size
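AMA1 (3D7) with his tag at 25 nM final met compounds first, then biotinylated RON2 peptide at 25 nM; detection used donor plus acceptor beads, 10 µg/mL apiece, read by AlphaScreen after 30 min at room temperature.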
Hits are given with their value; . = inactive; ? = inconclusive; / = not tested or not shown; [ ] = remark or other dose. Hits are enriched below; roughly 21% of the tested compounds scored in any of these assays. Unless noted, calls come from the whole dose curve; as a rule, active = well fitted curve in the direction sought with a large enough effect; inconclusive = small, poorly fitted or top-dose-only effect, or another doubt; inactive = no such curve, though single readings can be large; an effect the other way counts as inactive or inconclusive.

SMILES	CHX counter	Pf growth 48h	Shiga toxin inh	HCV inhibitor	Pf growth 96h	AMA1 RON2 block
O=C(CCC(=O)N1CCN(c2cccc(Cl)c2)CC1)c1cccs1	/	.	/	.	.	.
CCOC(=O)C(O)(c1ccc(NC(=O)NC2CCCCC2)cc1)C(F)(F)F (stereo not drawn)	19.7	/	.	?	.	.
CC(C)Oc1ccc(CN2CCCC(CO)(Cc3ccccc3)C2)cc1CO (stereo not drawn)	.	.	/	.	.	.
CC1CCCN(CCOCCOc2ccc(Cl)cc2Br)C1 (stereo not drawn)	.	11.7µM	.	.	11.7µM	.
Cc1ccc(C(=O)Nc2ccc(CN3CCS(=O)(=O)CC3)cc2)cc1C	36	.	73	?	.	.
COc1ccc(N2CCN(CCCNC(=O)CN3CCN(Cc4ccccc4C)C3=O)CC2)cc1	.	?	.	11.2µM	.	?
CCCOc1ccccc1C1C(C(=O)OC)=CN(C(C)C)C=C1C(=O)OC	.	13.1µM	.	.	/	.
O=C(Nc1ccccc1)Nc1cc(OCC(F)(F)F)cc(OCC(F)(F)F)c1	.	2.6µM	.	6.3µM	3.3µM	.
COc1ccc(C(=O)NCCSc2ccccn2)cc1	32.2	.	52.8	.	?	.
O=S(=O)(NC(=S)NC1CCCCC1)c1ccc(Cl)cc1	.	.	.	.	0.52µM	.
CC(C)(C)NC(=S)N1CCC(C(=O)c2ccc(F)cc2)CC1	.	?	.	.	?	.
CCc1nc2ccc(C(=O)NCCCN3CCCC3=O)cn2c1N(CC)Cc1cccc(Br)c1	/	/	/	/	/	.
CC(=O)Nc1ccc(-c2csc(NCc3ccccc3)n2)cc1	25	.	62	?	.	.
C[C@H](CO)N1C[C@H](C)[C@H](CN(C)S(=O)(=O)c2ccc(Cl)cc2)OCc2ccccc2-c2c(n(C)c3ccccc23)C1=O	/	/	/	/	/	.
Cc1nnc(SCC(=O)NCc2ccccc2F)c2nn(-c3ccc(Cl)cc3)c(C)c12	.	/	.	/	/	/
COC(=O)c1nc(N)sc1-c1ccccc1	.	.	.	.	9.28µM	.
O=C(Cc1ccccc1)Nc1ccc(Br)c(Cl)c1	21	.	25	.	.	.
O=C1S/C(=C\C=C\c2ccco2)C(=O)N1c1ccc(O)cc1	43	.	71	?	.	.[11.6 µM]
O=C1NC[C@@H](CCCCN2C[C@H](Cc3ccc(O)cc3)N(CCC3CCCCC3)C(=O)C2=O)N(CC2CCCCC2)C1=O	/	/	/	/	/	.
CCn1cc(C2N3CC4(C)CN2CC(C)(C3)C4=O)c2ccccc21 (stereo not drawn)	.	/	.	.	.	.
Cc1ccccc1OCCN1CCCC1	.	.	.	.	.	.
N=c1oc2ccc3ccccc3c2cc1-c1nnc2n1CCCCC2	.	.	.	.	9.3µM	.
Cc1cccc(Nc2nnc(SCC(=O)NCc3cccs3)s2)c1C	.	.	41.6	.	6.57µM	.
Cc1cccc(Nc2nnc(SCC(=O)NCc3cccs3)s2)c1	19.3	.	62.4	.	.	.
Clc1ccc(OCCCN2CCCCC2)c(Br)c1	70.9	.	12.2	?	?	.
SMILES	CHX counter	Pf growth 48h	Shiga toxin inh	HCV inhibitor	Pf growth 96h	AMA1 RON2 block
CCOC(=O)C(O)(c1ccc(NC(=O)c2ccc(Cl)c(Cl)c2)cc1)C(F)(F)F (stereo not drawn)	.	9.28µM	.	?	?	.
CN(C)S(=O)(=O)c1ccc(Cl)c(NC(=O)CSc2nc3ccccc3c(=O)n2CCCN2CCOCC2)c1	.	?	.	?	10µM	.
Cc1ccccc1OCCCC(=O)NC1CCCCC1	13	.	/	?	.	.
CSc1nc(N)c2c3c(sc2n1)CN(C)CC3	.	/	.	?	4.7µM	.
N/C(=N\OC(=O)CCCc1ccccc1)c1ccccn1	35	.	54	.	.	.
COc1ccc(-n2cc(CN3CCCC3)c(-c3cccc(F)c3)n2)cc1	.	?	.	.	.	.
CC(=O)NC(Cc1ccc(F)cc1)C(=O)NC1CCN(C(=O)NCc2ccccc2)CC1 (stereo not drawn)	.	.	.	.	.	.
O=C(NCc1ccc(F)cc1)C1CCCN(S(=O)(=O)c2ccc(Br)s2)C1 (stereo not drawn)	.	?	54.6	.	.	.
C/C=C(/CC[C@@H](C)[C@H]1CCC2C3=CC[C@H]4[C@H](C)[C@@H](O)CC[C@]4(C)C3CC[C@@]21C)C(C)C (stereo partly drawn)	.	/	.	/	/	/
Cc1ccc2c(c1)C1CN(C)CCC1N2C(=O)CCCN1C(=O)c2cccc3cccc(c23)C1=O (stereo not drawn)	.	1.9µM	.	?	3.7µM	.
O=C(N/N=C/c1ccc(Cl)cc1)c1cc(-c2cccnc2)nc2ccccc12	.	?	.	?	?	.
CCCCCCCCCCCCCCCCN	/	.	/	/	.	/
CC(C)C[C@H]1C(=O)N2CCC[C@H]2[C@]2(O)O[C@](NC(=O)[C@@H]3C=C4c5cccc6[nH]c(Br)c(c56)C[C@H]4N(C)C3)(C(C)C)C(=O)N12	.	/	.	/	/	/
Cc1ccc(NC(=O)c2c(C)noc2C)cc1	.	.	.	.	/	.
COCC(C)n1c(COc2ccccc2F)nnc1SCC(=O)c1c(N)n(C)c(=O)n(C)c1=O (stereo not drawn)	.	10.4µM	.	.	?	.
O=C(CSCCO)Nc1ccccc1	.	.	.	.	.	.
Cc1ccsc1C(=O)OCC(=O)NCCNC(=O)COC(=O)c1sccc1C	/	.	/	?	.	.
COc1ccc(Cn2c(CCC(=O)Nc3ccc(C)cc3)nc3cccnc32)cc1	.	/	.	.	10.4µM	.
COc1ccc(C(C(=O)NC(C)(C)C)N(C(=O)CCC(=O)Nc2cc(C)on2)c2c(C)cccc2C)cc1 (stereo not drawn)	.	?	.	?	.	.
CCC(=O)Nc1ccc(Br)c(Cl)c1	.	.	.	.	?	.
COc1cc(Cl)ccc1OCc1cc(C(=O)N2CCN(C)CC2)no1	.	.	.	.	?	.
COc1ccccc1CN1CCN(Cc2nc(-c3cccs3)no2)CC1	50.2	.	85.4	.	5.86µM	.
CCSc1nc(N)c2c(C)c(C)sc2n1	.	.	.	.	.	.
CN(C)S(=O)(=O)c1cccc(COc2ccccc2C(=O)Nc2ccccc2)c1	.	10µM	.	?	9.3µM	.
Cn1c(=O)n(C)c2cc(NC(=O)CSc3ccccc3)ccc21	.	.	.	.	?	.
O=C(Cc1ccc(Cl)cc1)NC1CCCCCC1	20	.	.	.	.	?
